{"source": "PubChem BioAssay AID2669", "about": "(National Center for Advancing Translational Sciences (NCATS), 2010)", "note": "Inconclusive results are not listed. Calls of active or inactive are those of the source. Calls follow the shape of the dose curve; as a rule, active = well fitted inhibition curve with a large enough effect; inconclusive = small, poorly fitted or top-dose-only effect, or effect the other way; inactive = flat fitted curve, though single readings scatter.", "data": [{"experiment": "qHTS Assay Multiplex Screening to Identify Dual Action Probes in a Cell Model of Huntington: Cytoprotection (Protease relase)", "conditions": "PC12 HttQ103 cells, Cytotox-Glo protease release, 40 h; series mostly up to 46.1 µM", "text": "NIH Chemical Genomics Center [NCGC]\nNIH Molecular Libraries Probe Production centers Network [MLPCN]\nAssay Submitter (PI): Wei Zheng\nHuntington's disease is a neurodegenerative disorder caused by a trinucleotide repeat expansion in Exon 1 of the Huntingtin gene. The CAG trinucleotide encodes glutamine and polyglutamine expansions cause cell death in selective areas of the brain. Huntington polyglutamine repeats have the tendency to form aggregates which are observable in later stages of the disease. The exact nature of the aggregates, whether toxic, protective, or insignificant, is unclear.\nA stable PC12 cell line containing a gene fusion of Exon 1 of the Huntingtin gene linked to GFP under the control of the inducible ecdysone promoter were used as the cell-based model of Huntington Disease for high throughput screening. Exon 1 of the Huntingtin gene contained an expansion of 103 polyglutamines (Q103) which, when expressed, caused cell death and distinct, bright GFP aggregates. The amount of cell death and the size and intensity of GFP aggregates increased over time and induction level. In the primary screen, cell death were quantified with a measurement of ATP content in the cells. A maximal 40-50% of cell death was observed when the Huntington gene was induced in this cell line.\nWe optimized this assay in a homogeneous 1536 well format. A quantitative high throughput screen (qHTS) was conducted on the PC12 cells which were induced to express the toxic fusion construct. Small molecules which prevented cell death were considered hits, and were further studied. The present assay is an alternate assay for cytoprotection using Promega's Cytotox-Glo reagent.\nPC12 cells stably containing a construct with an ecdysone inducible promoter expressing GFP fused to the exon 1 of HTTQ103 (Huntington protein which containing a 103 ployglutamine expansion) were used.\nNCGC Assay Protocol Summary:\nSequence, Parameter, Description\n1, Reagent, 5 uL 1500 cells/well 1536 TC treated White clear bottom plate\n2, Compound, 23 nL Tebufenozide inducer (100 nM final) to all columns\n3, Compound, 23 nL 40 uM to 0.5 nM Libraries\n5, Reagent, 2 ul Promega's Cytotox-Glo assay reagent\n6, Detector, 4 sec integration with a Viewlux Luminescent\nMedia consisted of phenol red free DMEM + 5% equine serum (Hyclone # SH30072.03 ), 5% supplemented Bovine Calf Serum (Hyclone # SH30074.03 ), 1x pen/strep, no G418", "values": [{"smiles": "CN(C)CCCSc1ccccc1NC(=O)/C=C\\c1ccccc1", "Potency": "6.31 µM (active)"}, {"smiles": "O=C(N/N=C/c1ccc(O)c(O)c1)c1ccc(CSc2cccc3cccnc23)cc1", "Potency": "8.91 µM (active)"}, {"smiles": "C=C1CCC2[C@](C)(CO)[C@H](O)CC[C@@]2(C)[C@@H]1C/C=C1/C(=O)OC[C@H]1O", "note": "(stereo not given in full)", "Potency": "inactive"}, {"smiles": "Cn1nnnc1Sc1ncnc2scc(-c3ccc(C(F)(F)F)cc3)c12", "Potency": "12.6 µM (active)"}, {"smiles": "c1csc(-c2cn3c(n2)SCC3)c1", "Potency": "inactive"}, {"smiles": "CCOC(=O)c1noc(C)c1C(=O)Nc1cccc(F)c1", "Potency": "7.08 µM (active)"}, {"smiles": "O=C(NCN1C(=O)C2C3C=CC(C3)C2C1=O)Nc1ccccn1", "note": "(stereo not given)", "Potency": "inactive"}, {"smiles": "O=C(CN1CCN(c2ccccn2)CC1)NC1CCCC1", "Potency": "inactive"}, {"smiles": "Cn1nnnc1Sc1ncnc2scc(-c3ccc[nH]3)c12", "Potency": "8.91 µM (active)"}, {"smiles": "CCN(Cc1ccncc1)C(=O)c1cc(Br)cc(Br)c1O", "Potency": "inactive"}, {"smiles": "NC(=O)c1sc2nccc(Nc3ccccc3)c2c1N", "Potency": "inactive"}, {"smiles": "COc1cc2nc(N3CCN(C(=O)C4CCCO4)CC3)nc(N)c2cc1OC", "note": "(stereo not given)", "Potency": "4.47 µM (active)"}, {"smiles": "Cn1nnnc1Sc1ncnc2scc(-c3ccc(Br)cc3)c12", "Potency": "7.08 µM (active)"}, {"smiles": "C[C@@H]1CNCCN1S(=O)(=O)c1cccc2cnccc12", "Potency": "inactive"}, {"smiles": "Cn1nnnc1Sc1ncnc2scc(-c3cccc(C#N)c3)c12", "Potency": "10 µM (active)"}, {"smiles": "CCOC(=O)N1CCN(C(=O)CSCC(=O)Nc2nc(-c3ccc(-c4ccccc4)cc3)cs2)CC1", "Potency": "3.16 µM (active)"}, {"smiles": "COc1ccc(CNC(=O)CN(C(=O)CCC(=O)Nc2ccccn2)c2ccccc2OC)cc1", "Potency": "inactive"}, {"smiles": "Cn1nnnc1Sc1ncnc2scc(-c3ccccc3F)c12", "Potency": "12.6 µM (active)"}, {"smiles": "CCOC(=O)c1sc2nc(N3CCOCC3)c3c(c2c1N)CC(C)(C)N(C)C3", "Potency": "inactive"}, {"smiles": "O=C(NCc1ccco1)c1cc2ccc(O)cc2oc1=O", "Potency": "2.82 µM (active)"}, {"smiles": "N#Cc1c(C(F)(F)F)cc(-c2cccc(Cl)c2)[nH]c1=O", "Potency": "2.51 µM (active)"}, {"smiles": "CCOC(=O)c1sc2nc(N3CCOCC3)c3c(c2c1N)CCN(C)C3", "Potency": "inactive"}, {"smiles": "CN1C(=O)NC(NC(=O)c2cccs2)(C(F)(F)F)C1=O", "note": "(stereo not given)", "Potency": "inactive"}, {"smiles": "Cn1nnnc1Sc1ncnc2scc(-c3ccsc3)c12", "Potency": "7.94 µM (active)"}, {"smiles": "O=C(CNc1ccc(Oc2ccccc2)cc1)N1CCOCC1", "Potency": "14.1 µM (active)"}, {"smiles": "NCCCCCc1cnc[nH]1", "Potency": "inactive"}, {"smiles": "Fc1ccc(N2CCN(c3ncnc4nc[nH]c34)CC2)cc1", "Potency": "4.47 µM (active)"}, {"smiles": "Cn1nnnc1Sc1ncnc2scc(-c3ccc4c(c3)OCO4)c12", "Potency": "10 µM (active)"}, {"smiles": "Cn1nnnc1Sc1ncnc2scc(-c3ccc(F)cc3)c12", "Potency": "15.8 µM (active)"}, {"smiles": "CCN(CC)CCNc1ccc(CO)c2sc3ccccc3c(=O)c12", "Potency": "10 µM (active)"}, {"smiles": "O=C(O)CCN1C(=O)/C(=C\\c2ccc(-c3nc4ccccc4s3)o2)SC1=S", "Potency": "5.62 µM (active)"}, {"smiles": "O=C(Nc1cccnc1)Nc1ccccc1Cl", "Potency": "3.16 µM (active)"}, {"smiles": "Cc1cccc(OCc2nc(C)cc(=O)[nH]2)c1", "Potency": "10 µM (active)"}, {"smiles": "N#Cc1ccsc1NC(=O)CSc1ncnc2ccccc12", "Potency": "inactive"}, {"smiles": "CC(C(=O)O)c1ccc(CC2CCCC2=O)cc1", "note": "(stereo not given)", "Potency": "inactive"}, {"smiles": "CCCCCCCCNc1ncnc2ccccc12", "Potency": "inactive"}, {"smiles": "Cc1ccc(-n2ncc(Br)c(Br)c2=O)cc1", "Potency": "12.6 µM (active)"}, {"smiles": "Cn1nnnc1Sc1ncnc2scc(-c3cccc(S(C)(=O)=O)c3)c12", "Potency": "7.08 µM (active)"}, {"smiles": "Cc1cc(NC(=O)CCS(=O)(=O)c2nc(-c3ccccc3)cc(C(F)(F)F)n2)no1", "Potency": "inactive"}, {"smiles": "Cn1nnnc1Sc1ncnc2scc(-c3cccc(C(F)(F)F)c3)c12", "Potency": "14.1 µM (active)"}]}]}
